From the supplement of paper PMC3334620
In all, about 33,000 sequences were measured (“E-score (-0.5 to 0.5)”: median about -0.011, highest 2% from about 0.28 on). Many of the other results were omitted from the sample, so the highest values are more common in it than they were.

Each sequence was assayed against T1, Gcr1 (UniProt P07261) (assay: PBM E-score (8-mer binding enrichment) (E-score (-0.5 to 0.5)); higher = stronger / more preferred TF binding). Conditions: protein concentration: 100 nM; construct: GST-full length.
T1 sequence: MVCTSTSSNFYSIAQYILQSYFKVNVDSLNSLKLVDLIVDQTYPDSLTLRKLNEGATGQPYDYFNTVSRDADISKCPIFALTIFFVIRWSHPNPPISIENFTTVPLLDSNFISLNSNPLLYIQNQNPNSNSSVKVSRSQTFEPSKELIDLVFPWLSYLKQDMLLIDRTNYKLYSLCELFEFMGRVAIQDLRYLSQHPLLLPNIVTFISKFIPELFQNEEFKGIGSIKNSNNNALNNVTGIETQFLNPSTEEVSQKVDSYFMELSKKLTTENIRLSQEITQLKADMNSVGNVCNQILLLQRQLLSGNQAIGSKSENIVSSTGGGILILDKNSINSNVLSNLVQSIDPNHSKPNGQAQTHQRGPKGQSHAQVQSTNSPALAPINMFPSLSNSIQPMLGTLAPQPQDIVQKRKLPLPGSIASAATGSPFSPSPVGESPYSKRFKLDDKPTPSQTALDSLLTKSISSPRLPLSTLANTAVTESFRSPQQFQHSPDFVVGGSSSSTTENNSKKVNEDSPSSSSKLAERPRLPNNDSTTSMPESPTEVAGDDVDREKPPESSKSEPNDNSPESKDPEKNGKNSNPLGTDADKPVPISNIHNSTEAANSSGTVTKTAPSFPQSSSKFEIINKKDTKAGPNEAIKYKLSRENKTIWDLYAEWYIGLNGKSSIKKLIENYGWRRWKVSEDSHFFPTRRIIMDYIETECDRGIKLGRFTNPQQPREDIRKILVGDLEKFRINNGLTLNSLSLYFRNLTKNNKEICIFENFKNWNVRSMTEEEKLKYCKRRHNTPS
Method: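 Universal 'all 10-mer' protein binding microarrays (Agilent AMADID 015681) probed with GST-tagged S. cerevisiae TFs (full-length or DBD) made by in vitro transcription/translation (PURExpress), about 100-200 nM. Bound TF was detected with fluorescent anti-GST. Each ungapped 8-mer (which stands for itself and its reverse complement) is scored by the PBM enrichment score (E-score), a modified Wilcoxon-Mann-Whitney statistic from -0.5 to +0.5, computed with the Universal PBM Analysis Suite. Scale: above 0.35 generally sequence-specific binding.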

Sequence | PBM E-score
AGCAACCA | 0.349
ACGCTAGA | -0.0413
CGATGCTA | 0.266
TGGATTAA | 0.0316
AGCTTCTC | 0.25
CCATGGGC | 0.0107
ACTTCCTA | 0.245
CGGACGTC | 0.134
CCTTCCCC | -0.122
CGTTCTAG | 0.0647
CTGGCATA | 0.0454
AAAATAGC | 0.272
ACCATTTA | 0.0518
ACAGCAGA | -0.0557
ACCTGTAC | 0.0266
AGCAACCG | 0.0554
AGCCACTG | 0.11
AGGCTTGG | 0.0323
TATTGGAA | 0.288
GGTTAACC | -0.194
AAGGCTGA | -0.141
CCGTTAGG | 0.0609
AAGCAGCT | 0.33
CCCTGGCA | -0.00029
ACTTAACC | -0.196

Sequence | PBM E-score
CCGGAATC | 0.219
GCCTTCGA | -0.126
GGTGCTTA | 0.259
ACTGGGTC | -0.0289
CTTCCACA | 0.349
AGCAAGTA | -0.149
CAATCGGG | 0.0633
ACGGTTCC | 0.0629
AAGCAGCC | 0.308
GCGGAAGA | -0.195
CCACTAAA | 0.314
GGAACCCC | 0.394
GGGCACCA | 0.364
ACCGCTTG | -0.0218
CCTTCCAG | 0.0686
AGGCACTG | -0.0493
AAGCGTCA | -0.0114
TGAACCAA | 0.022
GACAAACA | -0.0622
ATAGGAAA | -0.0777
AGGTGCCG | 0.22
CACATCCA | 0.0944
CATTACAG | -0.0702
ACGCAGAT | 0.151
ATACCTGC | 0.115

Sequence | PBM E-score
GCACCCAC | 0.397
AGACCCAT | -0.152
GGACAACA | -0.253
GAGCGTCA | 0.0398
GGCAATGA | -0.202
AGGGTTCC | 0.312
ACAAGATC | 0.0465
GAGGATAC | -0.00197
TGGATCCA | 0.317
GCAGCAGA | -0.135
AACATGTG | 0.141
CGCGCATC | 0.252
CACGTGCC | -0.121
CGCGTCCC | 0.0398
AGGGCATC | 0.129
GCTTCCGA | 0.386
GCTTCGTA | 0.329
CCCCAGAA | 0.288
AATTAGGA | 0.315
AAGGTTGT | 0.0394
CTGCTGCC | -0.0289
ACTGAAAC | 0.0485
CGGGCGGC | 0.0469
CCCCACAC | 0.108
ATAGAAGC | 0.315

Sequence | PBM E-score
CCGAAGGC | -0.158
ACGACGCC | 0.217
AGAACCGG | 0.214
ACACGCCT | -0.087
TCGTTTCA | 0.077
AGAATGTG | -0.221
CGGCCCCC | 0.0724
GACAGGAC | 0.0783
CGGCGCGC | 0.193
AAACAGAG | -0.244
ACGCAACC | 0.121
TCCAAACA | 0.135
AAGCTGCC | 0.347
AGAGGTAT | 0.196
TACCAGGA | 0.19
CTGGAATC | 0.407
CCGGATGC | 0.4
CCTAGGTC | -0.17
AAATTTGC | 0.109
AGCTTCAG | -0.19
CAGCCATA | 0.022
AAAGTTAA | 0.0767
GGAACCAA | 0.31
AGACGCCA | 0.283
TAGTCTGA | -0.0964

Sequence | PBM E-score
AATGCTAA | 0.206
GGGCACAC | -0.0584
ACCGGAAC | 0.203
CCTTCGTA | 0.00994
TAATGGAA | 0.28
CGTAGACG | -0.0412
AGCAACCT | 0.316
ACGAATCT | 0.122
GGTAGCAC | 0.0683
AGAGGGGC | -0.044
CGATTCCG | -0.0838
AGTGGTAG | 0.318
AGCGTCTG | 0.175
CCCTCAGC | -0.0815
ATGGATAG | -0.00601
GTCGCAAC | 0.0865
CTGGTATA | -0.0854
AAGGGAAC | 0.0126
GGCGCCAA | 0.377
AGATGCCG | 0.273
CGGTCTAG | -0.167
AAATTGGT | 0.226
CCGCTTCG | 0.0926
AGATGCCA | 0.385
TGAGAAAA | 0.0932

Sequence | PBM E-score
GAATGCTA | -0.121
CATGCTAC | -0.123
CCCCGTCG | 0.00224
CCATCCTA | 0.0473
GCAGCTGC | 0.249
CGCCCCGA | -0.0435
CCCCACAG | -0.0776
CACTCTGG | 0.0408
ACCCTGAA | 0.192
CTCCCAAG | 0.0273
GTTCTAAA | 0.0776
GAAGTCAA | 0.297
ACTGGTCC | -0.314
ACGGCTTC | 0.238
GATGCTGC | 0.276
ATTAGACG | 0.295
CCGATTCA | -0.00017
AGGTAAAG | -0.112
GGGGATAC | 0.0984
ACGCTGCT | 0.34
CCGTCCTA | -0.158
AGAACCTA | 0.0206
GGTTGACA | 0.0705
AAATGCTT | -0.208
CTTCCAAA | 0.338

Sequence | PBM E-score
AAGCAACC | 0.0616
ACGATCCT | -0.0105
TTCAGAAA | 0.12
CTAAACGA | -0.00769
CAGGCAGC | 0.285
ATTCCAGA | 0.286
CGCGAACA | -0.00841
ACGTAGCC | 0.14
ATGCATCA | -0.0769
AAATTCAG | 0.169
ACGGAAGC | 0.344
TAATCCAA | 0.134
CGTCTCCC | 0.0616
GGCGCCTA | 0.385
AACAGTGC | -0.142
GAGCTAGC | -0.122
CACCTGCC | -0.127
AATAGGCG | 0.168
GCCATCCA | 0.086
CCGGCTTC | 0.358
CGAGCGGA | -0.113
CGAGCTTA | -0.185
